This passage reports binding signal results from PMC12820563, “FoxP3 forms a head-to-head dimer in vivo and stabilizes its multimerization on adjacent microsatellites”.

Over roughly 16,000 sequences, “rpm ratio (pull-down/input)” has its median near 0.94; the highest 2% begin near 1.7. The sample holds the highest values, similar sequences and a random draw of the others, so the mix is not that of the screen.

In this assay the target is T1, MBP-FoxP1dN (Mus musculus, UniProt P58462 326-579).
T1 sequence: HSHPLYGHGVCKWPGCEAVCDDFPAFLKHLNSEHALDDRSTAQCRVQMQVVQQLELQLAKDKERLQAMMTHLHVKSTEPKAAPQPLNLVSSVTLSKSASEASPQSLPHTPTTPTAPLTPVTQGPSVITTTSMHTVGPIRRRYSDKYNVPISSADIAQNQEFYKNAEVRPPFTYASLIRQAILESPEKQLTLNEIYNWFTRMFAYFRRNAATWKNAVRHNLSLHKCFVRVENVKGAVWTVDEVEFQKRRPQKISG
As to the kind of experiment: PD-seq (MBP pull-down with sequencing); 20 mM Tris-HCl pH 7.5, 100 mM NaCl, 1.5 mM MgCl2, 0.4 uM protein, 0.1 uM dsDNA library, 30 min, room temperature, amylose pull-down; high values mean tight binding. The following applies: protein: recombinant; tags: His6-MBP; chain copies: 2; dsDNA, one strand shown. An outline of the steps:
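Amylose resin was used to capture complexes formed during 30 min at room temperature in Tris pH 7.5 buffer with NaCl and MgCl2 between 0.4 µM His6-MBP-tagged mouse FoxP3 or FoxP1 fragment lacking the N-terminus, expressed in E. coli, and 0.1 µM Klenow-filled double-stranded degenerate DNA library. After three washes, the DNA was released with proteinase K, barcoded by PCR and sequenced on Illumina. Binding is pooled-replicate reads-per-million enrichment, pull-down over input.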
As for “GATGATTGTTCTCCCAGCTGATGAATTACGATAGTCGAGTAAACAAATTTTCCTAATCTTTCTGTTCAAGCGCCATCTAC”, the binding signal is 1.01 RPM ratio (pull-down/input).

As to “GATGATTGTTCTCCCAGCTGATGAATTGGTTTGTTCGAGTAAACAAATTTTCCTAATCTTTCTGTTCAAGCGCCATCTAC”, the binding signal was 1.13 RPM ratio (pull-down/input).

Consider “GATGATTGTTCTCCCAGCTGATGAATTTTGTCTCTCGAGTAAACAAATTTTCCTAATCTTTCTGTTCAAGCGCCATCTAC”, for which the binding signal is 0.968 RPM ratio (pull-down/input).

As for “GATGATTGTTCTCCCAGCTGATGAATTCTGTTTGTCGAGTAAACAAATTTTCCTAATCTTTCTGTTCAAGCGCCATCTAC”, the binding signal is 2.36 RPM ratio (pull-down/input).

With “GATGATTGTTCTCCCAGCTGATGAATTGGTGCATTCGAGTAAACAAATTTTCCTAATCTTTCTGTTCAAGCGCCATCTAC”, the binding signal was 1.35 RPM ratio (pull-down/input).

“GATGATTGTTCTCCCAGCTGATGAATTGACCGAGTCGAGTAAACAAATTTTCCTAATCTTTCTGTTCAAGCGCCATCTAC”: the binding signal is 0.835 RPM ratio (pull-down/input).

Consider “GATGATTGTTCTCCCAGCTGATGAATTCTTCCAATCGAGTAAACAAATTTTCCTAATCTTTCTGTTCAAGCGCCATCTAC”, for which the binding signal was 0.955 RPM ratio (pull-down/input).

Regarding “GATGATTGTTCTCCCAGCTGATGAATTTCAAATATCGAGTAAACAAATTTTCCTAATCTTTCTGTTCAAGCGCCATCTAC”, the binding signal is 0.914 RPM ratio (pull-down/input).

Consider “GATGATTGTTCTCCCAGCTGATGAATTCATCAGCTCGAGTAAACAAATTTTCCTAATCTTTCTGTTCAAGCGCCATCTAC”, for which the binding signal is 0.818 RPM ratio (pull-down/input).

Consider “GATGATTGTTCTCCCAGCTGATGAATTCCTCTGATCGAGTAAACAAATTTTCCTAATCTTTCTGTTCAAGCGCCATCTAC”, for which the binding signal was 0.844 RPM ratio (pull-down/input).

With “GATGATTGTTCTCCCAGCTGATGAATTTCCGAAGTCGAGTAAACAAATTTTCCTAATCTTTCTGTTCAAGCGCCATCTAC”, the binding signal is 0.787 RPM ratio (pull-down/input).

Consider “GATGATTGTTCTCCCAGCTGATGAATTCCATTACTCGAGTAAACAAATTTTCCTAATCTTTCTGTTCAAGCGCCATCTAC”, for which the binding signal is 0.874 RPM ratio (pull-down/input).

With “GATGATTGTTCTCCCAGCTGATGAATTGAATTTATCGAGTAAACAAATTTTCCTAATCTTTCTGTTCAAGCGCCATCTAC”, the binding signal is 1.05 RPM ratio (pull-down/input).

As for “GATGATTGTTCTCCCAGCTGATGAATTGTATTGATCGAGTAAACAAATTTTCCTAATCTTTCTGTTCAAGCGCCATCTAC”, the binding signal was 2.22 RPM ratio (pull-down/input).

With “GATGATTGTTCTCCCAGCTGATGAATTCATTCGGTCGAGTAAACAAATTTTCCTAATCTTTCTGTTCAAGCGCCATCTAC”, the binding signal is 0.807 RPM ratio (pull-down/input).

As for “GATGATTGTTCTCCCAGCTGATGAATTATGTATCTCGAGTAAACAAATTTTCCTAATCTTTCTGTTCAAGCGCCATCTAC”, the binding signal was 1.45 RPM ratio (pull-down/input).

For “GATGATTGTTCTCCCAGCTGATGAATTTCTGTACTCGAGTAAACAAATTTTCCTAATCTTTCTGTTCAAGCGCCATCTAC”, the binding signal was 0.909 RPM ratio (pull-down/input).

“GATGATTGTTCTCCCAGCTGATGAATTCGTCTCTTCGAGTAAACAAATTTTCCTAATCTTTCTGTTCAAGCGCCATCTAC”: the binding signal was 0.871 RPM ratio (pull-down/input).

With “GATGATTGTTCTCCCAGCTGATGAATTGAATAAGTCGAGTAAACAAATTTTCCTAATCTTTCTGTTCAAGCGCCATCTAC”, the binding signal was 0.918 RPM ratio (pull-down/input).

With “GATGATTGTTCTCCCAGCTGATGAATTATAAGTATCGAGTAAACAAATTTTCCTAATCTTTCTGTTCAAGCGCCATCTAC”, the binding signal was 1.19 RPM ratio (pull-down/input).

Take “GATGATTGTTCTCCCAGCTGATGAATTGATAAAATCGAGTAAACAAATTTTCCTAATCTTTCTGTTCAAGCGCCATCTAC”: the binding signal was 1.14 RPM ratio (pull-down/input).

“GATGATTGTTCTCCCAGCTGATGAATTGTTTTGCTCGAGTAAACAAATTTTCCTAATCTTTCTGTTCAAGCGCCATCTAC”: the binding signal was 1.95 RPM ratio (pull-down/input).

With “GATGATTGTTCTCCCAGCTGATGAATTACCGCGCTCGAGTAAACAAATTTTCCTAATCTTTCTGTTCAAGCGCCATCTAC”, the binding signal was 0.948 RPM ratio (pull-down/input).

In the case of “GATGATTGTTCTCCCAGCTGATGAATTAATAACCTCGAGTAAACAAATTTTCCTAATCTTTCTGTTCAAGCGCCATCTAC”, the binding signal was 1 RPM ratio (pull-down/input).

In the case of “GATGATTGTTCTCCCAGCTGATGAATTATTTGATTCGAGTAAACAAATTTTCCTAATCTTTCTGTTCAAGCGCCATCTAC”, the binding signal is 1.05 RPM ratio (pull-down/input).

“GATGATTGTTCTCCCAGCTGATGAATTTATTCTATCGAGTAAACAAATTTTCCTAATCTTTCTGTTCAAGCGCCATCTAC”: the binding signal is 1.16 RPM ratio (pull-down/input).

Turning to “GATGATTGTTCTCCCAGCTGATGAATTATGATTGTCGAGTAAACAAATTTTCCTAATCTTTCTGTTCAAGCGCCATCTAC”, the binding signal was 1.45 RPM ratio (pull-down/input).

On to “GATGATTGTTCTCCCAGCTGATGAATTCTTCACATCGAGTAAACAAATTTTCCTAATCTTTCTGTTCAAGCGCCATCTAC”, for which the binding signal was 1.08 RPM ratio (pull-down/input).

For the sequence “GATGATTGTTCTCCCAGCTGATGAATTTTTTGACTCGAGTAAACAAATTTTCCTAATCTTTCTGTTCAAGCGCCATCTAC”, the binding signal was 0.935 RPM ratio (pull-down/input).

On to “GATGATTGTTCTCCCAGCTGATGAATTACCTACCTCGAGTAAACAAATTTTCCTAATCTTTCTGTTCAAGCGCCATCTAC”, for which the binding signal was 0.913 RPM ratio (pull-down/input).

For the sequence “GATGATTGTTCTCCCAGCTGATGAATTACCATTTTCGAGTAAACAAATTTTCCTAATCTTTCTGTTCAAGCGCCATCTAC”, the binding signal is 1.18 RPM ratio (pull-down/input).

With “GATGATTGTTCTCCCAGCTGATGAATTATTGCTGTCGAGTAAACAAATTTTCCTAATCTTTCTGTTCAAGCGCCATCTAC”, the binding signal is 1.67 RPM ratio (pull-down/input).

For the sequence “GATGATTGTTCTCCCAGCTGATGAATTGTTTAGATCGAGTAAACAAATTTTCCTAATCTTTCTGTTCAAGCGCCATCTAC”, the binding signal is 2.19 RPM ratio (pull-down/input).
